Out of some 66,000 compounds screened, about 960 (1.5%) showed an effect of 50% or more. The list comes from a sample in which strong results are over-represented; it also holds similar structures and randomly drawn compounds.
System: Trypanosoma brucei
Assay: Trypanosoma brucei 72 hour study
Format: functional, organism-based
Set-up: scale not given: in the data most compounds retested in dose-response had high values

Row | Structure (SMILES) | Percent Effect (30.3 µM, […]) | Percent Effect (30 µM, 30.03 µM)
1 | CNc1cc(C)nc(N2C[C@H](C3CC3)[C@@H](N)C2)n1 | – | 85.5%
2 | CN(C)S(=O)(=O)N1CCC(c2n[nH]cc2-c2ccnc(N)c2)C1 (stereo unspecified) | -8.179% | –
3 | COCC(=O)N1CCCCC1c1nc(N(C)C)ncc1-c1cc(C)no1 (stereo unspecified) | -6.324% | –
4 | CCOCc1cc(CN2CCn3c(CO)nnc3C2)ccc1OC.O=C(O)CC(O)(CC(=O)O)C(=O)O | -50.73% | –
5 | O=C(CC1CCCC1)N1C[C@H](OCc2ccncc2)[C@H]2OCCC[C@H]21.O=C(O)C(F)(F)F | – | -16.6%
6 | CCCN1CCN(C(=O)c2cnn(-c3ccccc3F)c2)CC1 | – | 55.35%
7 | CN1CCN(Cc2ccncc2)C(=O)C12CCN(Cc1ccsc1)CC2.O=C(O)C(F)(F)F.O=C(O)C(F)(F)F.O=C(O)C(F)(F)F | -53.7% | –
8 | CN(C)S(=O)(=O)c1ccc(-c2nc(C#N)c(NC(C)(C)C)o2)o1.Cl | – | 94.64%
9 | O=C(NCc1cccs1)[C@H]1CO[C@H]2CCN(C3CCCC3)C[C@H]2C1.O=C(O)C(F)(F)F | -53.03% | –
10 | Cc1nnc(N2CC[C@H](OCC3CC3)[C@@H](Cc3ccccc3)C2)s1.O=C(O)C(F)(F)F | – | -16.49%
11 | COc1ccc(C(=O)C2CCCN(c3cc(OC)ncn3)C2)c(C)c1 (stereo unspecified) | 25.96% | –
12 | COc1ccc(C)cc1S(=O)(=O)NCC(c1cccn1C)N(C)C (stereo unspecified) | – | -85.17%
13 | CCCN1CCC(Nc2cc(-c3ccccc3)ccc2OC)CC1 | 57.37% | –
14 | COc1cc(N2CCC3(CCN(Cc4cccnc4)C3=O)C2)ncn1 (stereo unspecified) | -84.3% | –
15 | C1CCC(CNC2CCCN(Cc3noc(C4CC4)n3)C2)CC1 (stereo unspecified) | 78.83% | –
16 | CCn1cc(-c2cc(-c3cc(CN(C)C)cs3)nc(N)c2C#N)c(C)n1 | – | -4.566%
17 | Fc1cccc(CN2CCOC3(COCCN(CC4CC4)C3)C2)c1.O=C(O)C(F)(F)F.O=C(O)C(F)(F)F (stereo unspecified) | -50.27% | –
18 | COc1cccc(Nc2nc(C3CCNCC3)c3ccccn23)c1.Cl | 24.37% | –
19 | Cc1ncc(CN2CCCC2)c2cc(C(=O)c3ccc(Br)cc3)oc12.Cl | – | -13.22%
20 | CCCn1ccnc1-c1cccc(NC(=O)C2CCCOC2)c1 (stereo unspecified) | -87.17% | –
21 | CC(C)c1n[nH]c(C2CN(C(=O)CCn3ccccc3=O)CCO2)n1 (stereo unspecified) | – | 52.13%
22 | COc1ccnc(NC(=O)c2cscn2)c1 | – | 7.926%
23 | COc1cc(OC)cc(C2NC(=O)CN2Cc2ccc(Br)cc2)c1 (stereo unspecified) | – | -25.05%

Row | Structure (SMILES) | Percent Effect (30.3 µM, […]) | Percent Effect (30 µM, 30.03 µM)
24 | CCc1noc(CS(=O)(=O)c2cccc(OC)c2)n1 | -11.01% | –
25 | CCCc1cc(C(=O)N2C[C@H](O)[C@@H](N3CCCC3)C2)ccn1 | -5.682% | –
26 | CCC[C@@H]1CN(Cc2cc(C#N)n(C)c2C)C[C@H]1NS(C)(=O)=O | – | 0.9985%
27 | CCNC(=O)N1CC(c2nc(Cc3ccccc3)no2)C1 | 0.6321% | –
28 | COc1ccccc1CC1CCCN(CC(=O)NC2CC2)C1 (stereo unspecified) | 6.426% | –
29 | CC(C)(C)c1ccc(CN2C[C@H]3C[C@H](O)C[C@H]3C2)c(OCC(N)=O)c1 | -6.506% | –
30 | Cc1ccc(-c2ccc(C3CNCCO3)nc2)cc1.Cl (stereo unspecified) | 88.62% | –
31 | Cc1cc(=O)[nH]c(-n2nc(C3CC3)cc2N)n1 | – | -21.61%
32 | CC(C)c1nccn1CCCNC(=O)c1ccc(-c2cn[nH]c2)nc1 | – | 3.874%
33 | Cc1ccc(-c2ccccc2CC2CNCCNC2=O)c(C)c1.Cl (stereo unspecified) | 25.6% | –
34 | CCn1cc(Cl)c(C(=O)NCCOC)n1 | -26.01% | –
35 | COCC(C)NCc1nc(-c2ccc(C)cc2)c(-c2ccccn2)[nH]1 (stereo unspecified) | – | 72.12%
36 | CC(C)CN1CCC(NC(=O)c2ccc(F)cc2F)CC1 | – | -0.8337%
37 | Cn1ccnc1CN1CCC(F)(F)C2(CCN(c3cccnc3)C2)C1.O=C(O)C(F)(F)F.O=C(O)C(F)(F)F (stereo unspecified) | -58.8% | –
38 | CN1CCN(C(=O)C2CCCN(c3cccnn3)C2)CC1 (stereo unspecified) | 101% | –
39 | CC(C)CNC(=O)[C@H]1CCS(=O)(=O)[C@@H]2CN(CC(C)C)C[C@H]12.O=C(O)C(F)(F)F | -19.44% | –
40 | Cc1cccc2c1cnn2CCCNC(=O)C1CC1 | -16.1% | –
41 | CCC1c2ccc(C)n2CCN1C(=O)Cn1cnc2sc(C)cc2c1=O (stereo unspecified) | 55.61% | –
42 | CN1CC[C@]2(CN(CC3CCOC3)C[C@H]2c2ccccc2)C1=O.O=C(O)C(F)(F)F (stereo partly specified) | -23.92% | –
43 | Cl.O=C(CCN1CCCC1)Nc1c2c(cc3c1CCC3)CCC2 | – | 0.04304%
44 | Cl.OC1CCN(c2cncc(CCC3CCCN3)n2)CC1 (stereo unspecified) | -6.285% | –
45 | CN(CCO)CC1COCCN1C(=O)CCC1CCCC1.O=CO (stereo unspecified) | – | -33.47%
46 | COc1ccc(C2Nc3cc(Cl)ccc3C3=NCCN32)cc1OC (stereo unspecified) | – | 25.02%

Reference: ChEMBL document CHEMBL3988442, “University of Dundee, Small-Polar-MMV Screening Library” (2021)
